Source: PubChem BioAssay AID1347416 (National Center for Advancing Translational Sciences (NCATS), 2020)
About 1,600 (39%) of roughly 4,100 compounds were called active. Another 25% or so got no clear call; they are omitted. The call rests on the fitted dose curve; in most records, active means well fitted inhibition curve with a large enough effect; inconclusive means small, poorly fitted or top-dose-only effect; inactive means no such curve, though single readings can be large or run the other way. This is one part of the list. Where a call stands in place of a potency, no number is given.

test: qHTS Validation assay for Inhibitors of Plasmodium falciparum Dd2 growth in vitro; further: nearly all actives have a fitted effect of over 70% in size; details: P. falciparum Dd2 in RBCs, SYBR Green growth, 72 h; series mostly up to 28.7 µM
Procedure, shortened: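 P. falciparum Dd2-infected red blood cells (2.5% hematocrit, 0.3% parasitemia) grown 72 h at 37 °C under 5% O2 with compounds in a titration, 29 uM to 0.5 nM final. Growth read as SYBR Green-1 fluorescence after ~16 h lysis; artesunate 300 nM as positive control.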
Potency means the concentration at half of the fitted maximal effect.

| SMILES | Potency |
| --- | --- |
| CN(C)c1nc2c(c(=O)[nH]1)CCN(Cc1ccc(F)cc1Cl)CC2 | 10.6 µM (active) |
| O=C1Cc2c(-c3ccc(Oc4ccccc4)cc3)n[nH]c2CN1Cc1ccccc1F | inactive |
| CCN1CCN(c2ccc(Nc3ccnc4ccccc34)cc2)CC1 | 1.06 µM (active) |
| CCOC(=O)C1CCN(C(=O)c2c(C)oc3c2C(=O)c2ccccc2C3=O)CC1 | 0.531 µM (active) |
| N=c1ccn(CC(=O)c2ccc(-c3ccccc3)cc2)cc1 | 0.944 µM (active) |
| CCCc1cc(=O)oc2c(C)c(O)c(CN3CCCCC3)cc12 | 3.35 µM (active) |
| Cn1c(CN2CCCCC2)nnc1C1CCCN(C(=O)c2cocn2)C1 (stereo not drawn) | inactive |
| CN(C)CC(O)COc1ccc(C(C)(C)c2ccc(OCC(O)CN(C)C)cc2)cc1 (stereo not drawn) | 8.41 µM (active) |
| COc1ccc(-c2cc(-c3cccc(OC)c3OC)cn3cncc23)cc1 | 6.85 µM (active) |
| COc1ccc([C@@]2(C(C)C)ON(c3ccccc3C(F)(F)F)C2=O)cc1 | 4.22 µM (active) |
| CCc1noc(-c2cccn3c(CNC(=O)COc4ccc(F)cc4)nnc23)n1 | inactive |
| Oc1ccc(CN2CCCCC2)nc1-c1ccccc1 | 0.531 µM (active) |
| COCCn1cnc2ccc(Nc3ccc(C(F)(F)F)cc3)nc2c1=O | inactive |
| CCCc1noc(-c2cn(C3CCN(C(=O)c4ccc(OC)cc4C)CC3)nn2)n1 | inactive |
| CCn1c(=N)n(CC(O)c2cccs2)c2ccccc21 (stereo not drawn) | inactive |
| COc1ccc(-c2cc(C(=O)O)n(Cc3ccccc3)n2)cc1 | inactive |
| COC1CCOC2(CCN(C(=O)CCn3nc(C)cc3C)CC2)C1 (stereo not drawn) | inactive |
| Cc1ccccc1NC(=O)Nc1ccc2nc(N3CCN(C)CC3)cc(C)c2c1 | 1.5 µM (active) |
| CC(C)c1cc(C(=O)Nc2cc(Cl)ccc2O)no1 | 6.68 µM (active) |
| CCOc1ccc(-c2cc3c(=O)n(CCNC(=O)c4ccc(OC)c(F)c4)ccn3n2)cc1 | inactive |
| COc1ccc(CN2CC(Oc3ccccc3C(=O)NCc3ccccc3)C2)c(OC)c1 | 10.6 µM (active) |
| COC(C)c1ccc(-c2cc(C(=O)O)cc(S(=O)(=O)NC(C)C)c2)cc1 (stereo not drawn) | inactive |
| Cc1cc(F)ccc1NC(=O)Cn1c(=O)ccc2cc(S(=O)(=O)N3CCC(C)CC3)ccc21 | inactive |
| CC(=O)N1CCC(C2CCN(Cc3cc(Cl)ccc3F)C2)CC1 (stereo not drawn) | inactive |

| SMILES | Potency |
| --- | --- |
| CCN1Cc2nc(OC)c(CNC(=O)C(C)n3cc(C)cn3)cc2C1=O (stereo not drawn) | inactive |
| COc1cc(C2Nc3ccc4ccccc4c3C3=C2C(=O)CC(C)(C)C3)ccc1OC(C)C(=O)O (stereo not drawn) | 6.68 µM (active) |
| O=C1Nc2ccc(-c3cccc(C(F)(F)F)c3)cc2C(=O)N2CCN(C(=O)c3ccccc3)C[C@H]12 | inactive |
| Cc1ccc(Cl)cc1NC(=O)c1cc2ccccc2cc1O | 1.5 µM (active) |
| CCCn1cnnc1CNC(=O)CC1C(=O)NCCN1Cc1ccoc1 (stereo not drawn) | inactive |
| CN1c2cc(C(=O)Nc3ccc(S(N)(=O)=O)cc3)ccc2C(=O)N2CCCCC21 (stereo not drawn) | inactive |
| COc1ccc(NC(=O)C(c2ccc(Cl)cc2)C(C)C)cn1 (stereo not drawn) | 1.88 µM (active) |
| Cc1cccc(NC(=O)CN(c2ccc(F)cc2)S(C)(=O)=O)c1 | inactive |
| COc1ccc(NC(=O)c2nnn(Cc3ccccc3C)c2N)c(OC)c1 | inactive |
| CN(C(=O)CSc1nc2ccc(NC(=O)CCc3ccccc3)cc2s1)c1ccccc1 | 13.3 µM (active) |
| Oc1cc(Cc2ccccc2)cnc1CN1CCCCC1 | 0.944 µM (active) |
| Cc1cc(N2CCN(C3CCCC3)CC2)n2c(nc3ccccc32)c1C#N | 1.06 µM (active) |
| COc1ccc(C(=O)N2CCC(C3CCN(S(C)(=O)=O)CC3)C2)c(OC)n1 (stereo not drawn) | inactive |
| CCc1cc(=O)oc2cc(C)cc(OCC(=O)NCC(O)c3ccccc3)c12 (stereo not drawn) | 6.68 µM (active) |
| CCOCCc1nnc(NC(=O)C(=O)c2cc(C)n(-c3ccc(C)c(C)c3)c2C)s1 | inactive |
| COc1cccc(C(=O)N2CCC3(CC2)CCN(CCc2ccccc2)c2ccccc2O3)c1 | inactive |
| Oc1ccc(-c2ccccc2)cc1CN1CCCCCC1 | 0.266 µM (active) |
| CC(C)(C)C1CCC2(CC1)NC(=O)N(CC(=O)NC1CCCCC1)C2=O (stereo not drawn) | inactive |
| Clc1ccc2c(NCc3ccccn3)ccnc2c1 | 2.11 µM (active) |
| CCC(=O)N1c2ccccc2CC1C(=O)NCCc1ccccc1OC (stereo not drawn) | inactive |
| O=c1cc(N2CCOCC2)oc2c(N3CCN(c4ccccn4)CC3)nccc12 | inactive |
| O=C(Nc1ccc(S(=O)(=O)NC2=NCCCCC2)cc1)c1ccco1 | inactive |
| Cc1cc(Nc2cc(Cl)cc(Cl)c2)nc(N)n1 | 6.68 µM (active) |
| O=C(c1ccc(-c2ncc3cnc(-c4cccc(F)c4)cn23)cc1)N1CCc2cccnc21 | inactive |
